A number with no mark means an inactive call. Activity calls are given as the source filed them.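 The calls were made as follows, unless noted: active = mean inhibition above 46.68%, the untreated control wells mean plus 3 SD; inactive = the rest.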
Assays:
[1] = target: Nuclear receptor coactivator 1 (Homo sapiens) (UniProt Q15788); assay: NCOA1 GAL4-fusion reporter inhibition – cell-based, luminescence, quadruplicate, confirmation (AID 588820); conditions: HEK293 GAL4-SRC1 luciferase reporter, at 3.6 µM, active compounds read high;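 also: 0% = DMSO wells and 100% = gossypol 36 µM treated wells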
Chain of Nuclear receptor coactivator 1 (Homo sapiens) (Q15788 whole entry, looked up, the tested form may be a part): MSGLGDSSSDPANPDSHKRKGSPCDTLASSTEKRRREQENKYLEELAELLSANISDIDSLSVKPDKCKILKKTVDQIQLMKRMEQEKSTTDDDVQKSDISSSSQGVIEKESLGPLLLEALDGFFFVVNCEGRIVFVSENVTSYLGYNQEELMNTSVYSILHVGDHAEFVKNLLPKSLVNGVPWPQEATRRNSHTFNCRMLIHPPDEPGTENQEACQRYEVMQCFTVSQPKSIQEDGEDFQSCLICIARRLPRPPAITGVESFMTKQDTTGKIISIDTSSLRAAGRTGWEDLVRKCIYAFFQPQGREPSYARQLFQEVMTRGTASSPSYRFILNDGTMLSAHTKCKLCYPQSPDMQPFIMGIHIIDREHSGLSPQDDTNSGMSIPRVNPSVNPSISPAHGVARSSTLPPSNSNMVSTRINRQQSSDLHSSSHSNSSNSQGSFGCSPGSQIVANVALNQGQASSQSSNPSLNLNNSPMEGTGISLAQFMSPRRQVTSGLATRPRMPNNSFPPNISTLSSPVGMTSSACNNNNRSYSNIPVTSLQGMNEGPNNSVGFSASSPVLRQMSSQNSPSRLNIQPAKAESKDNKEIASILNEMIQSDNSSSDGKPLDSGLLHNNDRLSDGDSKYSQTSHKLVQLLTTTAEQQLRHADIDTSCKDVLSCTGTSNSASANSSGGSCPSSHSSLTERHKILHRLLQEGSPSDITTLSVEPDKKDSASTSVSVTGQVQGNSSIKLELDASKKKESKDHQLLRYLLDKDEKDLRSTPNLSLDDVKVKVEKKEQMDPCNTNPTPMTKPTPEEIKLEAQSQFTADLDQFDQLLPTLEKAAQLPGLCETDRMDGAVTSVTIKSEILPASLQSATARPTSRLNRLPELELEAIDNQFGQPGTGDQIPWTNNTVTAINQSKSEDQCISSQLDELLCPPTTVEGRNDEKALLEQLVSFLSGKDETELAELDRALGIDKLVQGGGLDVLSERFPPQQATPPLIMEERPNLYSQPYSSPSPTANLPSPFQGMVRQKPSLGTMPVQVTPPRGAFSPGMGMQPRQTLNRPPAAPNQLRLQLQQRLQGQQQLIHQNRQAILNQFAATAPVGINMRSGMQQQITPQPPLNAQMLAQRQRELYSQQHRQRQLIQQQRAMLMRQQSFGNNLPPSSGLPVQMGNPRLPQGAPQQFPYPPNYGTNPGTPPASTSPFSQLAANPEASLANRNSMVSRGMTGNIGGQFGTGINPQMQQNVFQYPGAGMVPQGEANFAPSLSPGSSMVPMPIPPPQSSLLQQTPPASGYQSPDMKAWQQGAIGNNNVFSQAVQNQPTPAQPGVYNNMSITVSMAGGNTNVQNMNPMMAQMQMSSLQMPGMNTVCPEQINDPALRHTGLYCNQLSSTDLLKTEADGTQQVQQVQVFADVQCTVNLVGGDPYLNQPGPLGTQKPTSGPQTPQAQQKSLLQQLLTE

[2] = repression of VP16-driven luciferase reporter – cell-based, luminescence, high throughput, counter-screen for SRC1 inhibitor project (AID 588824; in the data active = inhibition above about 25%); conditions: cell-based VP16 transactivation luciferase luminescence; at 3.6 µM; active compounds read high

SMILES	inhibition [1] [%]	inhibition [2]
COc1ccc(CN2CCN(C(=O)c3ccc(S(=O)(=O)N4CCCCCC4)cc3)CC2)cc1	-2.25	25.6% (active)
Cc1c(C(=O)NCC2COc3ccccc3O2)oc2ccc(S(=O)(=O)N3CCOCC3)cc12 (stereo not drawn)	-7.47	15.8%
Cc1ccc(S(=O)(=O)c2nc(-c3ccccc3Cl)oc2NCCCN2CCOCC2)cc1	-13.7	-5.68%
CC1Sc2n(c3ccccc3[n+]2C)N=C1c1ccccc1 (stereo not drawn)	-6.75	11.7%
COc1ccc(S(=O)(=O)Nc2ccccc2C(=O)N2CCCC2)cc1OC	-5.26	-1.42%
CC1CCN(C(=O)Cn2c3ccc(F)cc3c3nc4n(c(=O)c32)CCCS4)CC1	4.67	3.44%
COc1ccc(Cc2nnc(NC(=O)c3cc(OC)c(OC)c(OC)c3)s2)cc1OC	-22.8	-17.4%
O=C1c2cccc(OCc3ccc(F)cc3)c2CCN1Cc1ccccc1	20.6	13.6%
O=C(Nc1ccccc1N1CCOCC1)c1ccc(N2CCOCC2)c([N+](=O)[O-])c1	-19.5	-16.2%
CSC1=NCCCN1C(=O)c1c(-c2ccccc2Cl)noc1C	0.66	-14.8%
CC(C)Oc1ccc(C(=O)Nc2nc3ccccc3[nH]2)cc1	-74.9	-39.4%
CC(=O)c1c(C)[nH]c(C(=O)COc2ccc3ccc(=O)oc3c2)c1C	-13.5	4.04%
O=c1c2ccccc2cnn1Cc1n[nH]c(=S)n1C1CC2CCC1C2 (stereo not drawn)	8.04	-8.54%
COc1cccc(OCCn2cc(C(C)=O)c3ccccc32)c1	10.7	30.8% (active)
Cc1cc(C)c(OCCN2CCCC2)c(Cl)c1	-3.95	2.73%
CC(=O)Nc1sc2c(c1-c1nc3ccccc3s1)CCN(C(C)C)C2	-147	59.3% (active)
CN(C)S(=O)(=O)c1ccc(N2CCCC2)c(C(=O)OCC(=O)NC2(C#N)CCCCC2)c1	4.07	-9.13%
COc1ccc(OC)c(S(=O)(=O)N2CCN(c3ccccc3)CC2)c1	-2.63	-1.07%
COc1ccc(OC)c(/C=C2\NC(=O)NC2=O)c1	29.5	15.5%
Cc1ccc(-n2c(C)nn(CC3CC3)c2=O)cc1	2.58	-3.08%
COC(=O)C1CCCCN1C(=O)c1cc(COc2cccc3cnccc23)on1 (stereo not drawn)	30.8	43.3% (active)
Cc1cc(C)c(Nc2cc(S(=O)(=O)O)c(N)c3c2C(=O)c2ccccc2C3=O)c(C)c1	9.3	8.52%
O=C1Nc2cc(C(=O)NCC3CCCO3)ccc2S/C1=C/c1ccccc1F (stereo not drawn)	-7.31	-5.02%

SMILES	inhibition [1] [%]	inhibition [2]
COc1cccc2c1OC1(C)CC2NC(=O)N1c1cccc(C(=O)Nc2ccc3c(c2)OCCO3)c1 (stereo not drawn)	-28.6	-19.2%
COc1cccc(C=NNC(=O)c2ccncc2)c1O	7.89	10.7%
CCCCCOc1ccc(/C=C/c2c([N+](=O)[O-])c(=O)n(C)c(=O)n2C)cc1	23.6	22.4%
Cn1c(N)c(C(=O)CSc2nn(-c3ccccc3)c(=S)s2)c(=O)n(C)c1=O	8.31	17.7%
Cc1ccc(NC(=O)CN(C(=O)N2CCN(C)CC2)S(=O)(=O)c2ccc(C)cc2)cc1	-4.36	-2.41%
COCCN(C(=O)C1=COCCO1)c1c(N)n(Cc2ccccc2)c(=O)[nH]c1=O	-12.3	-15.5%
COc1ccc(C)cc1S(=O)(=O)N1CCCC(N2CCN(c3ccccc3)CC2)C1 (stereo not drawn)	2.59	6.89%
COc1ccc2cc3cc(C(=O)NCc4cccs4)oc3nc2c1	4.16	39.4% (active)
O=C(COc1ccc(F)cc1Cl)Nc1ccc(N2CCOCC2)cc1N1CCOCC1	-16.6	2.25%
CCOc1ccc(-c2cc(C(=O)Nc3ccc(C)c(NS(C)(=O)=O)c3)[nH]n2)c(C)c1	-14	5.47%
CC(C)N(C)c1ncnc2c1ncn2[C@H]1CN(Cc2ccncc2)C[C@@H](CO)O1	-19.9	-7.41%
COc1ccc(C(=O)Nc2ccc(-c3ccc(C)o3)cc2)cc1S(=O)(=O)N1CCOCC1	-16.1	22.2%
COc1ccc(Cl)cc1NC(=O)CN(C)C(=O)c1ccc(COc2ccccc2)cc1	-31.4	-12.9%
COc1cc(C(c2sc3nc(C)nn3c2O)N2CCc3ccccc3C2)cc(OC)c1OC (stereo not drawn)	-4.8	-0.57%
CN1CCN(CCC(=O)N/N=C/c2cc3c(cc2[N+](=O)[O-])OCO3)CC1	-2.3	-2.21%
CCNc1nc2c(c(=O)n(C)c(=O)n2C)n1Cc1ccc(Cl)cc1	-0.87	23.4%
CCOCCOC(=O)c1[nH]c2c(c1C)C(=O)CC(c1cc(OC)c(OC)c(OC)c1)C2 (stereo not drawn)	-15.9	13.5%
CC(Oc1ccccc1)C(=O)N1CCC2(CC1)CC(=O)c1ccccc1O2 (stereo not drawn)	5.89	3.37%
O=C(CN1C(=O)CCC1=O)Nc1ccc(S(=O)(=O)N2CCOCC2)cc1	-20.2	4.05%
COc1ccccc1C(=O)N(Cc1ccc(C)o1)C1CCS(=O)(=O)C1 (stereo not drawn)	-7.5	3.3%
COC(=O)N(NC(=O)C(O)(CCC(C)C)CCC(C)C)c1ccccc1	16.2	11.5%
CCN(CC)CCNC(=O)c1ccc(NC(=O)C2CCN(c3ncnc4sc(C)c(C)c34)CC2)cc1	24.3	17.3%
CC(C)C(=O)N1CCN(c2ccc(NC(=O)c3ccc4c(c3)OCCO4)cc2Cl)CC1	-52.5	-6.57%

SMILES	inhibition [1] [%]	inhibition [2]
Cc1ccccc1COc1cccc(/C=N/NC(=O)c2nnn(-c3nonc3N)c2C)c1	7.5	18.5%
Cc1ccc(C)c(S(=O)(=O)N2CCN(C(=O)C3CCN(C(=O)c4ccc(F)cc4)CC3)CC2)c1	-10.9	1.93%
O=C(Nc1ccc(Oc2ccccc2)cc1)c1csc([C@@H]2O[C@H](CO)[C@@H](O)[C@H]2O)n1	-12.9	19.7%
COc1ccccc1C1NC(=O)NC(C)=C1C(=O)OC1CCCC(C)C1 (stereo not drawn)	6.58	-1.62%
Cc1cc2[nH]c(=O)c(=O)[nH]c2cc1S(=O)(=O)NC1CCC(C)CC1 (stereo not drawn)	-3.97	-2.19%
COc1cc(S(=O)(=O)NCc2ccccc2Cl)ccc1-n1cnnn1	-9.68	-5.92%
O=C(c1ccccc1)C1CCN(C(=O)c2cccs2)CC1	-10	-0.27%
CNc1snc(C)c1C(=O)OCC(=O)Nc1ccc(C)cc1F	3.09	-1.51%
COc1cc(/C=C/C(=O)Nc2ccc3nc4n(c(=O)c3c2)CCCC4)cc(OC)c1OC	-22.6	-26.8%
CCCc1cc(=O)oc2cc(O[C@@H]3O[C@H](CO)[C@@H](O)[C@H](O)[C@H]3O)ccc12	-9.52	-11.7%
COC(=O)C(=N/Nc1ccccc1C(=O)OC)/C(C)=N/O	-2.93	-4.44%
COc1cc(C(=O)Nc2cccc(-c3cn4cccnc4n3)c2)cc(OC)c1OC	-27.4	-27.3%
Cc1ccc(NS(=O)(=O)c2ccc(C(=O)NC3CCN(Cc4ccccc4)CC3)cc2)cc1	-9.12	24.2%
COc1cc(/C=N/NC(=O)NC23CC4CC(CC(C4)C2)C3)ccc1OCC(N)=O	-24.7	-17.2%
Cc1ccccc1-c1ccc(CN2C(C)C(=O)N(Cc3cn(Cc4ccco4)nn3)CCS2(=O)=O)cc1 (stereo not drawn)	7.13	6.95%
Cc1ccc(N2C(N)=C(C#N)C3(C(=O)N(C)c4ccccc43)C3=C2CC(C)(C)CC3=O)cc1Cl (stereo not drawn)	3.57	14.7%
Cc1cc2c(OCC(O)CNCc3ccco3)cccc2[nH]1 (stereo not drawn)	-14.2	-11.1%
COc1ccccc1OCCC(=O)OCC(=O)NC(C)c1ccccc1 (stereo not drawn)	-8.57	-18.5%
O=C(CN1C(=O)COc2ccccc21)Nc1ccccc1F	-26	1.99%
Nc1nc(N)c2c(ccc3nccc32)[nH]1	-7.68	24.9%
Nn1c(SCC(=O)Nc2ccccc2)nnc(Cc2ccccc2)c1=O	0.49	5.01%
Cc1ccc(S(=O)(=O)NCc2ccc3c(c2)OCO3)cc1C	-20.8	1.6%
CSc1sc(C(=O)NC(=O)NCc2cccnc2)c(C)c1-c1ccon1	3.32	1.48%
